# This is part of a sample that, as a whole, favours compounds with a hit. Of some 79,000 tested, about 15% had one in any assay. A number with no mark means an inactive call. Activity calls are given as the source filed them. Rule as the data show it: active = growth inhibition above about 70%; inactive = the rest.
# How the values were obtained:
# [1] = NCI Yeast Anticancer Drug Screen. Data for the rad50 strain (AID 155);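 also: 0% = growth of vehicle-only cultures of the same strain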; conditions: S. cerevisiae rad50 strain growth inhibition, stronger effect = higher value
# Method in brief: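 Readout: growth inhibition relative to vehicle-treated cultures. Compound exposure was carried out in a genetically defined yeast strain deficient in DNA damage repair.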
# [2] = NCI Yeast Anticancer Drug Screen. Data for the mec2-1 strain (AID 157); conditions: S. cerevisiae mec2-1 strain, stronger effect = higher value
# Method in brief: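 Using mec2-1 yeast: add compound, measure growth, express inhibition versus vehicle-treated cultures.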
# [3] = NCI Yeast Anticancer Drug Screen. Data for the sgs1 mgt1 strain (AID 161);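 also: 0% = growth of cultures given vehicle only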; conditions: S. cerevisiae sgs1 mgt1 strain, stronger effect = higher value
# Method in brief: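 Compounds are added to genetically altered yeast, and growth is compared with cultures given vehicle alone to give percent inhibition.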
# [4] = NCI Yeast Anticancer Drug Screen. Data for the cln2 rad14 strain (AID 165);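 also: 0% = growth equal to vehicle treated cultures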; conditions: S. cerevisiae cln2 rad14 strain, stronger effect = higher value
# Method in brief: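 Yeast strain cln2 rad14, bearing defects in cell cycle control and DNA repair, serves as the test system; values reflect growth inhibition compared with vehicle.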
# [5] = NCI Yeast Anticancer Drug Screen. Data for the bub3 strain (AID 167); conditions: S. cerevisiae bub3 mutant strain, stronger effect = higher value
# Method in brief: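 Readout: yeast growth inhibition, expressed relative to vehicle-only wells. The test organism is a mutant strain from a panel with lesions in DNA repair or checkpoint genes.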
# [6] = NCI Yeast Anticancer Drug Screen. Data for the mlh1 rad18 strain (AID 175); conditions: S. cerevisiae mlh1 rad18 strain growth inhibition, stronger effect = higher value
# Method in brief: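 Steps: expose repair-defective yeast to compound; measure growth; express inhibition against vehicle-treated controls.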
# [7] = at 5.0 µM (retest, dose inferred, filed as 0.5)
# [8] = at 50.0 µM (retest, dose inferred, filed as 5.0)
Structure (SMILES),"growth inhibition [1, 7]","growth inhibition [1, 8]",growth inhibition ([1]; at 50.0 µM),"growth inhibition [2, 7]","growth inhibition [2, 8]",growth inhibition ([2]; at 50.0 µM),"growth inhibition [3, 7]","growth inhibition [3, 8]",growth inhibition ([3]; at 50.0 µM),"growth inhibition [4, 7]","growth inhibition [4, 8]",growth inhibition ([4]; at 50.0 µM),"growth inhibition [5, 7]","growth inhibition [5, 8]",growth inhibition ([5]; at 50.0 µM),"growth inhibition [6, 7]","growth inhibition [6, 8]",growth inhibition ([6]; at 50.0 µM)
O=Cc1cc(S(=O)(=O)c2ccc(O)c(C=O)c2)ccc1O,12%,22%,98.7% (active),32%,38%,98.7% (active),17%,25%,98.8% (active),23%,25%,97.5% (active),5%,11%,99% (active),26%,22%,98.6% (active)
COc1cc(/C=C(/C)C[N+](=O)[O-])ccc1O,54%,99% (active),99.5% (active),23%,99% (active),99.8% (active),15%,93% (active),99.8% (active),13%,99% (active),98.8% (active),36%,99% (active),98.8% (active),25%,99% (active),99.5% (active)
CCCCCCCCCCCCCCNCc1ccccc1,99% (active),97% (active),98.8% (active),99% (active),98% (active),98.5% (active),99% (active),97% (active),98.2% (active),99% (active),97% (active),97.5% (active),99% (active),97% (active),98.6% (active),99% (active),97% (active),97.5% (active)
CC(C)N(CN1C(=O)N/C(=C/c2cccc(/C=C3/NC(=O)N(CN(C(C)C)C(C)C)C3=O)c2)C1=O)C(C)C,7%,8%,21%,-15%,-11%,2.95%,-1%,3%,-2.5%,-19%,-15%,63.4%,12%,30%,17.6%,7%,8%,-4.65%
CC(=O)OC1C(C)OC(OC(=O)C2CCC3C(C2)OC2(CC(OC(=O)/C=C/c4ccccc4)C(C)CO2)C32CO2)C(OC2OC(C)C(O)C(OC(C)=O)C2O)C1O (configuration not stated),34%,97% (active),87.9% (active),36%,99% (active),92% (active),30%,99% (active),91.5% (active),45%,96% (active),88.1% (active),31%,99% (active),90.2% (active),31%,97% (active),85.2% (active)
CC(C)(C)C1=NC(=S)SC2=NC(=O)C3(NN21)c1ccccc1-c1ccccc13,6%,86% (active),90.9% (active),-6%,53%,74.3% (active),5%,78% (active),86.6% (active),-10%,45%,63%,-11%,72% (active),91% (active),6%,77% (active),94.9% (active)
C(=N\Nc1ccc2ccccc2n1)/c1ccccn1.CC(=O)[O-].CC(=O)[O-].[Zn+2],-4%,2%,16.7%,2%,-2%,39.3%,-3%,-3%,84.3% (active),-3%,0%,-19.6%,-1%,-1%,18.3%,2%,0%,57.4%
CN(C)c1nc(=NCc2ccccc2)ss1,-7%,46%,66.9%,-5%,38%,54.7%,19%,77% (active),72.5% (active),8%,48%,36.6%,0%,76% (active),59%,5%,82% (active),50.1%
O=C1CCSC(=S)N1c1ccc(N=Nc2ccccc2)cc1,57%,94% (active),75.4% (active),9%,91% (active),97.6% (active),20%,94% (active),97.2% (active),11%,13%,84% (active),0%,4%,93.5% (active),18%,94% (active),94.5% (active)
O=[N+]([O-])c1ccc2c(c1)OCO2,0%,22%,68.2%,1%,4%,8%,-2%,3%,69.7%,1%,0%,6.95%,0%,3%,37%,-4%,5%,67.7%
COc1cc(C(c2cc3c(cc2O)OCO3)N2CCCCC2)cc(OC)c1OC (configuration not stated),-4%,13%,25%,0%,20%,34.6%,-5%,-33%,21.8%,-6%,-3%,67.5%,-1%,4%,31.6%,-6%,6%,62.6%
O=C1CC(=S)NC(=S)N1,-2%,-6%,12.8%,0%,-1%,-1.7%,-1%,-2%,-15%,-5%,-6%,-26%,-2%,-8%,-10.4%,-3%,-5%,40.2%
Cc1cc(N)c2ccccc2[n+]1CCCCCCCCCC[n+]1c(C)cc(N)c2ccccc21,42%,98% (active),89.3% (active),47%,95% (active),92.8% (active),98% (active),96% (active),92.3% (active),90% (active),99% (active),91% (active),97% (active),98% (active),91% (active),51%,97% (active),81.3% (active)
CN(C)c1ccc2c(c1)Cc1cc(NC(=O)/C=C/C(=O)O)ccc1-2,-31%,-21%,-6.7%,-10%,-19%,-2.05%,-13%,12%,-8.55%,-5%,6%,-5.6%,2%,-3%,-10.7%,-2%,7%,-4.7%
O=C(Nc1ccc(S(=O)(=O)NC2CCCCC2)cc1)OC1CCCCC1,14%,95% (active),92.9% (active),30%,98% (active),93.4% (active),66%,92% (active),94.3% (active),-10%,93% (active),93.7% (active),10%,95% (active),92.3% (active),11%,95% (active),94% (active)
C=C1CC(C)(COc2ccc3c(C)c(C)c(=O)oc3c2C)OC1=O (configuration not stated),26%,82% (active),-23.4%,16%,90% (active),-75.4%,24%,73% (active),-10.7%,30%,64%,-23.1%,26%,86% (active),-10.8%,29%,94% (active),-24.7%
O=c1cc(CI)oc2ccccc12,34%,99% (active),99.4% (active),57%,99% (active),99.5% (active),46%,99% (active),99.6% (active),20%,100% (active),85.7% (active),45%,99% (active),94% (active),36%,99% (active),99.5% (active)
CCCCCC=C(c1cc(Br)cc(C(=O)O)c1O)c1cc(Br)cc(C(=O)O)c1O,2%,91% (active),89.2% (active),0%,95% (active),85.8% (active),0%,95% (active),82.8% (active),2%,94% (active),67.1%,0%,94% (active),69%,4%,94% (active),88.9% (active)
Cc1ccc(NS(=O)(=O)c2ccc(C)cc2)cc1,-7%,92% (active),37.6%,-8%,92% (active),14.1%,-11%,92% (active),26.8%,-6%,68%,22.4%,-6%,90% (active),28.6%,-4%,86% (active),47.1%

# — PubChem BioAssay (NCI)
